Assay results: paper PMC6579518

Columns and labels:
[1] = biological target: Large ribosomal subunit protein eL18A (UniProt P0CX49); experiment: cross-link between two proteins; cross-linking mass spectrometry
[2] = biological target: Probable metalloprotease ARX1 (UniProt Q03862); experiment: as above
[3] = biological target: Ribosome biogenesis protein ALB1 (UniProt P47019); experiment: as above
[4] = biological target: U3 small nucleolar RNA-associated protein 22 (UniProt P53254); experiment: cross-link between two proteins; affinity purification or IP with mass spectrometry; cross-linking mass spectrometry
[5] = biological target: Cytoplasmic 60S subunit biogenesis factor REI1 (UniProt P38344); experiment: cross-link between two proteins; cross-linking mass spectrometry
[6] = biological target: Nucleolar GTP-binding protein 1 (UniProt Q02892); experiment: as above
UPF0642 protein YBL028C = UPF0642 protein YBL028C (UniProt P38202); experiment: as above
[7] = biological target: Large ribosomal subunit protein eL14A (UniProt P36105); experiment: as above
[8] = biological target: Large ribosomal subunit protein eL20A (UniProt P0CX23); experiment: as above
[9] = biological target: rRNA biogenesis protein RRP5 (UniProt Q05022); experiment: as above
[10] = biological target: Large ribosomal subunit protein eL19A (UniProt P0CX82); experiment: as above
[11] = biological target: Large ribosomal subunit protein uL2A (UniProt P0CX45); experiment: as above
Large subunit GTPase 1 = Large subunit GTPase 1 (UniProt P53145); experiment: as above
[12] = biological target: WD repeat-containing protein JIP5 (UniProt Q06214); experiment: as above
[13] = biological target: Pumilio homology domain family member 6 (UniProt Q04373); experiment: as above

Chain of Large ribosomal subunit protein eL43A, P0CX25 (P0CX25 whole entry): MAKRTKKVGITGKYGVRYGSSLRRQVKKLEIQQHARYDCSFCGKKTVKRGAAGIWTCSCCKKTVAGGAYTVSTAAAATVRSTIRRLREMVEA
Chain of Large ribosomal subunit protein eL18A (P0CX49 whole entry): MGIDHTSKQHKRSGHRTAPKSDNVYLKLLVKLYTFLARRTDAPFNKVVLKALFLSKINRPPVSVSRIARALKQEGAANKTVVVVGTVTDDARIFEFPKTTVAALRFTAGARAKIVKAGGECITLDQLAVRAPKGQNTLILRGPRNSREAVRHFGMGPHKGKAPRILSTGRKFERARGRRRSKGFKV
Chain of Large ribosomal subunit protein eL20A (P0CX23 whole entry): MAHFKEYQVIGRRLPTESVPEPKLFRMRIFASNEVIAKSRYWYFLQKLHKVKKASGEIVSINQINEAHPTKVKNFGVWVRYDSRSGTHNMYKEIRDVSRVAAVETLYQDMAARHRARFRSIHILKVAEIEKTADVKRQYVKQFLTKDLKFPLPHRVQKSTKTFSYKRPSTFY
Chain of Large ribosomal subunit protein eL14A (P36105 whole entry): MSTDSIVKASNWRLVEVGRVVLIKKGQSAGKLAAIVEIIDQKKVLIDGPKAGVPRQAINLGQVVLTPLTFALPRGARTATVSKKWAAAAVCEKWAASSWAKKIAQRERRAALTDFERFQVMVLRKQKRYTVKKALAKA
Chain of Ribosome biogenesis protein ALB1 (P47019 whole entry): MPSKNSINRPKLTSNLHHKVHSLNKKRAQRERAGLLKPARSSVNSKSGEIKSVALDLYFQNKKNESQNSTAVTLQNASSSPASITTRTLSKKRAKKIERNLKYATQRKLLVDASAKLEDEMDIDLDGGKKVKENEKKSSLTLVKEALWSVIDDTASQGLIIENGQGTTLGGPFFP
Chain of UPF0642 protein YBL028C (P38202 whole entry): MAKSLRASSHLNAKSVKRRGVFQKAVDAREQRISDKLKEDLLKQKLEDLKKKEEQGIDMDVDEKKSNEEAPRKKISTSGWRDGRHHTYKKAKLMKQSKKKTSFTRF
Chain of Large ribosomal subunit protein eL19A (P0CX82 whole entry): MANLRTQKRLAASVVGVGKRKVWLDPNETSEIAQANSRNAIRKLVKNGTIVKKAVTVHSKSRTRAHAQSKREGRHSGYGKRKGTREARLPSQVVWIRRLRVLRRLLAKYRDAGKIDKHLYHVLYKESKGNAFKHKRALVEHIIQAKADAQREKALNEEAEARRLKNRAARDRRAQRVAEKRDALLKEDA
Chain of Probable metalloprotease ARX1 (Q03862 whole entry): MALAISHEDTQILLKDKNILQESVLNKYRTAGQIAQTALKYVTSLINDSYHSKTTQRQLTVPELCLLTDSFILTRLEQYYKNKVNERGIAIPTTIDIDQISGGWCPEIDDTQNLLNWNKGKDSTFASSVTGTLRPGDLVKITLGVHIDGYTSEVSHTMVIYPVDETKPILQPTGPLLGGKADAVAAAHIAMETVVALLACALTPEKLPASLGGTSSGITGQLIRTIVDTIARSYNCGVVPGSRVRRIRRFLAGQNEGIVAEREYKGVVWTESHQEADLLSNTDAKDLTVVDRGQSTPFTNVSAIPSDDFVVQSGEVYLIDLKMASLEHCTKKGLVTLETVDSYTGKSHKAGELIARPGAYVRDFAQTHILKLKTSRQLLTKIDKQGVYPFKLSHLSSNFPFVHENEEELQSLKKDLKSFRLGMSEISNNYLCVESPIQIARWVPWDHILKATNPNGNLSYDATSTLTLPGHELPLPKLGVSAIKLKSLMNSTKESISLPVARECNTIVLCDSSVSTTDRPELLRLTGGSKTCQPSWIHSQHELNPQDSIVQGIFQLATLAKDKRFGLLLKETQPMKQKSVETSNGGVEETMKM
Chain of Large ribosomal subunit protein eL29, P05747 (P05747 whole entry): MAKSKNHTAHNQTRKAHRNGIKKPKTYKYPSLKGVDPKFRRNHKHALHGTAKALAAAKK
Chain of Large subunit GTPase 1 (P53145 whole entry): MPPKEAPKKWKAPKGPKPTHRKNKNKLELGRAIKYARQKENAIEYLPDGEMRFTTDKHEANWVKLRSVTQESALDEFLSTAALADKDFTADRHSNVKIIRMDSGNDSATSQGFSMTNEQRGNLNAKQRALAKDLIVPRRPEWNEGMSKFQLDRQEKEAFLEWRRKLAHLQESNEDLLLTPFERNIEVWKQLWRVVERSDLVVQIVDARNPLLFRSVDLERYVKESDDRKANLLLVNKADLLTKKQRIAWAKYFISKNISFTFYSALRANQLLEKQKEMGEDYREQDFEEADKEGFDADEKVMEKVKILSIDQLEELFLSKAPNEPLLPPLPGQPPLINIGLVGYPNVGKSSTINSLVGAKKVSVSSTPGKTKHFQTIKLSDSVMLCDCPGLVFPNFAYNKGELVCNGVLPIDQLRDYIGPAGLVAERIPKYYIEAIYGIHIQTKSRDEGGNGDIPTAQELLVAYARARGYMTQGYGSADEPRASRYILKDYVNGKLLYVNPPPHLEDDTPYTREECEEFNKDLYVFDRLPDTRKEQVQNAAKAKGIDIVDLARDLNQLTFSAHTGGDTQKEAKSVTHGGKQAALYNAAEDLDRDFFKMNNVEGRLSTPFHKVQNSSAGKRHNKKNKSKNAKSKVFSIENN
Chain of Large ribosomal subunit protein uL3, P14126 (P14126 whole entry): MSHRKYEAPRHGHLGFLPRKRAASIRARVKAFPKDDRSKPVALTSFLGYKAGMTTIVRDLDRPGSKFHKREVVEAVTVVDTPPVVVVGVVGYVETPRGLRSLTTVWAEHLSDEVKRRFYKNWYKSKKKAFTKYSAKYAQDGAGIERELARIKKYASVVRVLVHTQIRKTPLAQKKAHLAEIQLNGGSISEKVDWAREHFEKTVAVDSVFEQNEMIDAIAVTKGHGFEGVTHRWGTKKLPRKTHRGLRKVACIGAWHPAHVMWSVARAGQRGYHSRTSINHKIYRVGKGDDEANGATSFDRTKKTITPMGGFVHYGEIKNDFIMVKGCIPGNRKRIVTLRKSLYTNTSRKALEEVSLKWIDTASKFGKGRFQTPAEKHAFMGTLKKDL
Chain of Heat shock protein SSA1, P10591 (P10591 whole entry): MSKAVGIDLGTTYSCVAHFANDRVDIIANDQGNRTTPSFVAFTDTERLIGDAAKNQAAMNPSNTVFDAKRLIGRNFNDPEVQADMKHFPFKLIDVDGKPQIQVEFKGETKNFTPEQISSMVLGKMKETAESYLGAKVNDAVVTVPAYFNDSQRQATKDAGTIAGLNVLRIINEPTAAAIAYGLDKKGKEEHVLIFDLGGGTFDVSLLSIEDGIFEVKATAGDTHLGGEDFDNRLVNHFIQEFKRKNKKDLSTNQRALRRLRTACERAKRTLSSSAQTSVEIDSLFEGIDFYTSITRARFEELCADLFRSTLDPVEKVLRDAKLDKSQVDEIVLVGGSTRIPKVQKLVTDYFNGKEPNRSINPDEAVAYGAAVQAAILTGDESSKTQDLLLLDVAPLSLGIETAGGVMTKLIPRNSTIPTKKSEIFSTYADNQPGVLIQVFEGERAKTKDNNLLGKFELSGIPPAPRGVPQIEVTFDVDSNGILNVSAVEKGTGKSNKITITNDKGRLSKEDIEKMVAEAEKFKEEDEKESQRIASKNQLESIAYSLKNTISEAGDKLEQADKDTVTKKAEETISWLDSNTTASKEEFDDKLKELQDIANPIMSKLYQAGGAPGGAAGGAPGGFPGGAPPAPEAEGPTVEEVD
Chain of Nucleolar GTP-binding protein 1 (Q02892 whole entry): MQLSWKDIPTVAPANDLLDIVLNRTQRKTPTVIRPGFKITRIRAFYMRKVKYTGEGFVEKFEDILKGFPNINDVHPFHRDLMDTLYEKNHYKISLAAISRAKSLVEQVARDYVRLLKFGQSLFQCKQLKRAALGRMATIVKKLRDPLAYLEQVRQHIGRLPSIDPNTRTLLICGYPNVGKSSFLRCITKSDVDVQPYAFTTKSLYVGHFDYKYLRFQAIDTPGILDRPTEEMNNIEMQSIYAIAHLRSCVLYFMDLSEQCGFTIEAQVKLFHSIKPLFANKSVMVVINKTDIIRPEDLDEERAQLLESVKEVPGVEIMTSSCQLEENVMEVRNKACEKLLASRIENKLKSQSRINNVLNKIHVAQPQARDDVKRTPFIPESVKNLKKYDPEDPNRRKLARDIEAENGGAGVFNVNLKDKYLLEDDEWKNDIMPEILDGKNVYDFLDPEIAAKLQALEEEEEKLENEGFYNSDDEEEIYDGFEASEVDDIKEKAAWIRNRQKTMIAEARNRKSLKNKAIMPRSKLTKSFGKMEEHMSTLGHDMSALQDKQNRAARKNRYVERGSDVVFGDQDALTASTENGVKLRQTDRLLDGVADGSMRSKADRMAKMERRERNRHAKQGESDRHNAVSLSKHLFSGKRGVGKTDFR
Chain of Cytoplasmic 60S subunit biogenesis factor REI1 (P38344 whole entry): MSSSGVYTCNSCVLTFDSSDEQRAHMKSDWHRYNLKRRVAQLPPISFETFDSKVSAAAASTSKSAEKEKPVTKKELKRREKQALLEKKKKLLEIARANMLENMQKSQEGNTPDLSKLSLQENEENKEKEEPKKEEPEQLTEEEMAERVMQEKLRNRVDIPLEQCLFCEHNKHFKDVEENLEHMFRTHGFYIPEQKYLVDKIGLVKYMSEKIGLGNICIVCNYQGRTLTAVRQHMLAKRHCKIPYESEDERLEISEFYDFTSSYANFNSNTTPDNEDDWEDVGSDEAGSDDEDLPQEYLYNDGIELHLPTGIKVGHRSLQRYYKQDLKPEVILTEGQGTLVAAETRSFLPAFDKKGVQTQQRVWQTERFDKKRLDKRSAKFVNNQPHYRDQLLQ
Chain of Large ribosomal subunit protein uL2A (P0CX45 whole entry): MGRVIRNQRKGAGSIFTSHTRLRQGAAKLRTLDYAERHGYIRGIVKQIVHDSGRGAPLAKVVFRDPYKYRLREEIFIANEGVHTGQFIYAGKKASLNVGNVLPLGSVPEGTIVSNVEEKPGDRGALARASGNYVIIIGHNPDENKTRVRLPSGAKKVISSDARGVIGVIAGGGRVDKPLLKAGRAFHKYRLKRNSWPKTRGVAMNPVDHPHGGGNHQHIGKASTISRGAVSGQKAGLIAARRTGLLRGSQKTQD
Chain of Large ribosomal subunit protein uL15, P02406 (P02406 whole entry): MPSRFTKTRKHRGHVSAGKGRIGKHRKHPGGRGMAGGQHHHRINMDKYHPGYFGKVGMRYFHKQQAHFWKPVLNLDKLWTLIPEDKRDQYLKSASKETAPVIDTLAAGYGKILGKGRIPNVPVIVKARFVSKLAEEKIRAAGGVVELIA

Large ribosomal subunit protein eL29, P05747
listed as a hit [1]: yes

Large ribosomal subunit protein uL24A, P05743
listed as a hit [2]: yes
listed as a hit [3]: yes

Heat shock protein SSA1, P10591
listed as a hit [4]: yes

Large ribosomal subunit protein eL24A, P04449
listed as a hit [5]: yes

Pescadillo homolog, P53261
listed as a hit [6]: yes

Large ribosomal subunit protein uL3, P14126
listed as a hit (UPF0642 protein YBL028C): yes

Large ribosomal subunit protein uL13B, P26785
listed as a hit [7]: yes

Large ribosomal subunit protein uL6A, P05738
listed as a hit (UPF0642 protein YBL028C): yes

Large ribosomal subunit protein uL30A, P05737
listed as a hit [7]: yes
listed as a hit [8]: yes
listed as a hit [9]: yes

Large ribosomal subunit protein eL33A, P05744
listed as a hit [8]: yes

Large ribosomal subunit protein uL15, P02406
listed as a hit [1]: yes

Large ribosomal subunit protein eL43A, P0CX25
listed as a hit [10]: yes
listed as a hit [11]: yes
listed as a hit (Large subunit GTPase 1): yes

Large ribosomal subunit protein eL6B, P05739
listed as a hit [3]: yes

Ubiquitin-ribosomal protein eS31 fusion protein, P05759
listed as a hit [10]: yes

Large ribosomal subunit protein uL1A, P0CX43
listed as a hit [12]: yes

Large ribosomal subunit protein uL5A, P0C0W9
listed as a hit [13]: yes
